In PubChem BioAssay AID1159580 (chemical genetic matrix, 2015):
Values joined by “and” are separate entries in the source; they are usually repeats but may differ in a detail not shown here. Equal entries are not always repeated. Screen size: about 5,500 compounds; about 2,000 (36%) were called active. Another 18% or so got no clear call; they are omitted. No stated cut-off is given here; in the data, active means normalized growth mostly below about 0.91 (no sharp cut-off); inconclusive means no clear call, values can overlap the other calls; inactive means mostly above about 0.92. The list shows a part of the results.

Assay: chemical genetic growth profiling, strain panel (AID 1159580);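 further: tested at 20 µM; growth read once vehicle control cultures reached saturation at 30 °C; 1 = growth at the plate median or of vehicle wells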
Conditions: S. cerevisiae deletion strains, growth OD

Measured: normalized growth

Cc1cc(N)c2ccccc2[n+]1CCCCCCCCCC[n+]1c(C)cc(N)c2ccccc21
active: locus YAL013W, strain DEP1, stronger effect = lower value 0.0603 | locus YAL021C, strain ccr4, stronger effect = lower value 0.0693 | locus YAL026C, strain drs2, stronger effect = lower value 0.0714 | locus YAL030W, strain snc1, stronger effect = lower value 0.0625 | locus YAL040C, strain CLN3, stronger effect = lower value 0.0761 | locus YBL061C, strain skt5, stronger effect = lower value 0.066 | locus YBR009C, strain hhf1, stronger effect = lower value 0.0696 | locus YBR021W, strain FUR4, stronger effect = lower value 0.0907 | locus YBR023C, strain chs3, stronger effect = lower value 0.0647 | locus YBR171W, strain sec66, stronger effect = lower value 0.0836 | locus YBR229C, strain ROT2, stronger effect = lower value 0.0499 | locus YBR231C, strain swc5, stronger effect = lower value 0.0655 | locus YBR279W, strain paf1, stronger effect = lower value 0.105 | locus YCL011C, strain gbp2, stronger effect = lower value 0.0611 | locus YCL016C, strain dcc1, stronger effect = lower value 0.0686 | locus YCL029C, strain bik1, stronger effect = lower value 0.0664 | locus YCL061C, strain MRC1 (second series), stronger effect = lower value 0.0482 | locus YCL061C, strain MRC1, stronger effect = lower value 0.0691 | locus YCL069W, strain vba3, stronger effect = lower value 0.0657 | locus YCR088W, strain abp1, stronger effect = lower value 0.0654 | locus YDL005C, strain med2, stronger effect = lower value 0.0789 | locus YDL035C, strain GPR1, stronger effect = lower value 0.0543 | locus YDL040C, strain nat1, stronger effect = lower value 0.0635 | locus YDL074C, strain BRE1, stronger effect = lower value 0.0853 | locus YDL101C, strain DUN1, stronger effect = lower value 0.0584 | locus YDL134C, strain PPH21, stronger effect = lower value 0.0503 | locus YDL185W, strain tfp1, stronger effect = lower value 0.0607 | locus YDL192W, strain arf1, stronger effect = lower value 0.0659 | locus YDR001C, strain nth1, stronger effect = lower value 0.0643 | locus YDR069C, strain doa4, stronger effect = lower value 0.0664 | locus YDR101C, strain arx1, stronger effect = lower value 0.0626 | locus YDR137W, strain rgp1, stronger effect = lower value 0.0886 | locus YDR150W, strain NUM1, stronger effect = lower value 0.0524 | locus YDR159W, strain sac3, stronger effect = lower value 0.0966 | locus YDR162C, strain NBP2, stronger effect = lower value 0.0484 | locus YDR195W, strain ref2 0.14 | locus YDR297W, strain sur2, stronger effect = lower value 0.0628 | locus YDR318W, strain mcm21, stronger effect = lower value 0.0702 | locus YDR334W, strain swr1, stronger effect = lower value 0.0697 | locus YDR335W, strain msn5, stronger effect = lower value 0.0637 | locus YDR363W, strain ESC2, stronger effect = lower value 0.0798 | locus YDR388W, stronger effect = lower value 0.0589 | locus YDR392W, strain spt3, stronger effect = lower value 0.104 | locus YDR502C, strain sam2, stronger effect = lower value 0.066 | locus YEL003W, strain gim4, stronger effect = lower value 0.0587 | locus YEL037C, strain rad23, stronger effect = lower value 0.06 | locus YEL061C, strain CIN8 (second series), stronger effect = lower value 0.066 | locus YEL061C, strain CIN8, stronger effect = lower value 0.0508 | locus YER002W, strain NOP16, stronger effect = lower value 0.0717 | locus YER015W, strain faa2, stronger effect = lower value 0.064 | locus YER016W, strain bim1, stronger effect = lower value 0.0649 | locus YER110C, stronger effect = lower value 0.0798 | locus YER111C, strain swi4, stronger effect = lower value 0.0774 | locus YER155C, strain BEM2 (second series), stronger effect = lower value 0.0923 | locus YER155C, strain BEM2, stronger effect = lower value 0.0729 | locus YER167W, strain BCK2, stronger effect = lower value 0.0524 | locus YFR010W, strain ubp6, stronger effect = lower value 0.0738 | locus YGL078C, strain dbp3, stronger effect = lower value 0.0809 | locus YGL086W, strain mad1, stronger effect = lower value 0.0599 | locus YGL167C, strain pmr1, stronger effect = lower value 0.0819 | locus YGL173C, strain kem1, stronger effect = lower value 0.0682 | locus YGL227W, strain vid30, stronger effect = lower value 0.0671 | locus YGL240W, strain doc1, stronger effect = lower value 0.0823 | locus YGL248W, strain PDE1, stronger effect = lower value 0.0477 | locus YGL253W, strain hxk2, stronger effect = lower value 0.0575 | locus YGR078C, strain PAC10, stronger effect = lower value 0.0515 and 0.0686 | locus YGR135W, strain pre9, stronger effect = lower value 0.0652 | locus YGR229C, strain SMI1, stronger effect = lower value 0.0559 | locus YGR252W, strain gcn5, stronger effect = lower value 0.156 | locus YHR013C, strain ard1, stronger effect = lower value 0.116 | locus YHR027C, strain rpn1, stronger effect = lower value 0.0661 | locus YHR030C, strain SLT2, stronger effect = lower value 0.0523 | locus YHR079C, strain IRE1 (second series), stronger effect = lower value 0.0634 | locus YHR094C, strain hxt1, stronger effect = lower value 0.0669 | locus YHR129C, strain ARP1, stronger effect = lower value 0.087 | locus YHR142W, strain chs7, stronger effect = lower value 0.0778 | locus YHR200W, strain rpn10, stronger effect = lower value 0.0666 | locus YIL066C, strain RNR3, stronger effect = lower value 0.0524 | locus YIL073C, strain SPO22, stronger effect = lower value 0.118 | locus YIL125W, strain kgd1, stronger effect = lower value 0.0847 | locus YIR030C, strain dcg1, stronger effect = lower value 0.0641 | locus YJL092W, strain hpr5, stronger effect = lower value 0.062 | locus YJL095W, strain BCK1 (second series), stronger effect = lower value 0.0654 | locus YJL095W, strain BCK1, stronger effect = lower value 0.0618 | locus YJL115W, strain asf1, stronger effect = lower value 0.0762 | locus YJL129C, strain trk1, stronger effect = lower value 0.0876 | locus YJL134W, strain LCB3, stronger effect = lower value 0.0487 | locus YJL154C, strain vps35, stronger effect = lower value 0.0637 | locus YJL164C, strain tpk1, stronger effect = lower value 0.0693 | locus YJL166W, strain qcr8, stronger effect = lower value 0.0646 | locus YJL168C, strain set2, stronger effect = lower value 0.064 | locus YJL187C, strain SWE1 (second series), stronger effect = lower value 0.0504
